Screening data as filed in PubChem.
Rows were chosen to be rich in hits. Some 8.7% of all compounds tested hit in one or more screens of this group.
Sfp PPTase inh: qHTS Assay for Inhibitors of Bacillus subtilis Sfp phosphopantetheinyl transferase (PPTase); Potency, µM, without a hit: largest response in the series, negative = inhibition, most hits filed as inhibitors; 310,000 tested, 3.5% active; Biochemical Sfp PPTase activity, qHTS; 4'-phosphopantetheinyl transferase ffp (Bacillus subtilis), Q9F4F7; AID 1490, 2009;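 note: the enzyme is Sfp with the accession as filed and its product quenches rhodamine fluorescence; 0% = enzyme reaction without inhibitor and -100% = no enzyme wells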
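After 15 min at room temperature with compound, 15 nM Sfp received 5 uM rhodamine-CoA plus 12.5 uM BHQ-2-ybbR (50 mM Hepes pH 7.6, 10 mM MgCl2). Rate came from the fluorescence difference over 30 min, ex 525/em 598 nm.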
HP1b chromo inh: HTS for Inhibitors of HP1-beta Chromodomain Interactions with Methylated Histone Tails. AlphaScreen HP1-beta / biotin-H3K9me3 peptide binding. Potency, µM (titrated, usually from 114 µM), for the others: top-dose activity change, negative = inhibition, hits mostly inhibitors. 390,000 tested, 0.56% active. AID 540317, 2011; note: nearly all actives have a fitted effect of over 70% in size
Target sequence (P83916 whole entry, looked up): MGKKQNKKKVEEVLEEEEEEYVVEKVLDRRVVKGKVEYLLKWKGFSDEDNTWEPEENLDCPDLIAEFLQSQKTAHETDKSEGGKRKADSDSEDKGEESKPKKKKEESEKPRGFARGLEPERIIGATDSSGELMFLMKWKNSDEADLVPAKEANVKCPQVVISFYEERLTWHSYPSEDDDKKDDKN
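AlphaScreen: HP1-beta (50 nM) preformed 30 min with biotin-H3(1-18)K9me3 peptide (50 nM) in PBS pH 7.4, 0.01% Tween-20. Compound added for 30 min at RT, then streptavidin donor/nickel chelate acceptor beads (10 ug/mL) for 30 min.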
JMJD2A Tudor inh: qHTS Assay for Inhibitors of JMJD2A-Tudor Domain. AlphaScreen JMJD2A-Tudor / H3K4me3 peptide binding. Potency, µM (doses to about 114 µM), without a hit: top-dose activity change, negative = inhibition, hits mostly inhibitors. 390,000 tested, 4.4% active. Lysine-specific demethylase 4A (Homo sapiens), O75164; note: % is set by controls: 0 for no effect and ±100 for the full control effect; nearly all actives have a fitted effect of over 50% in size
ALOX12 inh: Primary qHTS assay for inhibitors of human arachidonate 12S-lipoxygenase (ALOX12): Round 2; Polyunsaturated fatty acid lipoxygenase ALOX12 (Homo sapiens), P18054; purified 12hLO, xylenol orange hydroperoxide absorbance; Potency, µM (top dose mostly 108 µM), inactives show at the highest dose activity change, negative = inhibition, hits mostly inhibitors; 580,000 tested, 1.1% active; AID 1671190, 2021; note: % is set by controls: 0 for no effect and ±100 for the full control effect
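Purified human 12hLO at 150 nM in 25 mM Hepes, 0.01% Triton X-100, pH 7.0, preincubated 15 min at room temperature with compound. Reaction started with 40 uM arachidonic acid, 30 min at room temperature. Hydroperoxide measured by Fe-xylenol orange, 573/405 nm absorbance ratio.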
BAZ2B block: qHTS Assay for Inhibitors of BAZ2B; Bromodomain adjacent to zinc finger domain protein 2B (Homo sapiens), Q9UIF8; AlphaScreen BAZ2B-H3K14Ac peptide displacement; Potency, µM (titrated, usually from 114 µM), for inactives: at the highest dose activity change, negative = inhibition, usual class: inhibitors; 360,000 tested, 4.4% active; AID 504333, 2011; note: % is set by controls: 0 for no effect and ±100 for the full control effect; nearly all actives have a fitted effect of over 60% in size
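Multi-concentration screen (max 110 uM) measuring displacement of acetylated histone H3 peptide from BAZ2B by AlphaScreen, using 50 nM protein, 50 nM peptide and 10 ug/mL streptavidin donor plus Ni-chelate acceptor beads.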
G9a block: qHTS Assay for Inhibitors of Histone Lysine Methyltransferase G9a. Histone-lysine N-methyltransferase EHMT2 (Homo sapiens), Q96KQ7. G9a H3K9 monomethylation, AlphaScreen, 2 h. Potency, µM (titrated, usually from 102 µM), for the others: at the top dose activity, negative = inhibition, actives largely listed as inhibitors. 350,000 tested, 8.8% active. AID 504332, 2011; note: % is set by controls: 0 for no effect and ±100 for the full control effect; nearly all actives have a fitted effect of over 75% in size
Target sequence (Q96KQ7 913-1193 limits assumed): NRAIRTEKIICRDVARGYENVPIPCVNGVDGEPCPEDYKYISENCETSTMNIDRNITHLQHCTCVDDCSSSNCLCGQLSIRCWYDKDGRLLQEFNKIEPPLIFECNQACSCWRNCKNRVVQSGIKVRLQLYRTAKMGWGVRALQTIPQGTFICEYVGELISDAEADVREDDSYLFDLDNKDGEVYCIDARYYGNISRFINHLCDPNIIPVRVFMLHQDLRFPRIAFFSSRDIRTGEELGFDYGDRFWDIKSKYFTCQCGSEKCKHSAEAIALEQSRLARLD
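Chemiluminescent proximity detection of H3K9 monomethylation, read after 10 min bead incubation in the dark. Reaction: 20 nM G9a, 500 nM biotin-H3K9 peptide, 20 uM SAM cofactor, 2 h, room temperature, following 15 min enzyme-compound preincubation.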
Numbers without * were called inactive; i = inactive; ? = inconclusive; · = not tested or not shown; [ ] = remark or other dose. Calls come from the whole dose curve; as a rule, active = well fitted curve in the direction sought with a large enough effect; inconclusive = small, poorly fitted or top-dose-only effect, or another doubt; inactive = no such curve, though single readings can be large; an effect the other way counts as inactive or inconclusive. Potency is the fitted concentration of half-maximal effect.

SMILES | Sfp PPTase inh | HP1b chromo inh | JMJD2A Tudor inh | ALOX12 inh | BAZ2B block | G9a block
CCOc1cnc(-c2c(-c3c(Cl)cccc3Cl)noc2C)o1 | 11% | 45µM* | 57% | 11% | 45µM* | 45µM*
COC(=O)c1ccc(NC(=S)NCc2ccco2)cc1 | 6% | 10% | -21% | ? | ? | 50µM*
CO[C@H]1[C@H](NC(=O)c2cc3ccccc3n2C)c2ccccc2C12CCNCC2 | · | · | · | 26% | · | ·
CCC1CCC2(C1)N=C(Nc1nc3ccccc3o1)NC1=C2C(=O)CCC1 (stereo not drawn) | · | · | -35% | · | · | ·
O=C(Oc1ccc2c(c1)OCO2)c1cc2c(s1)CCC2 | -5% | ? | 32µM* | ? | -126% | -31%[59 µM]
CCCNc1nc2ccccc2nc1C(=O)Nc1ccc(CC)cc1 | · | · | · | 1% | · | ·
Cn1cccc1/C=N/NC(=O)c1ccncc1 | 9% | 4% | -14% | 4% | -22% | 4%
O=C(CNCC1CCCCC1)Nc1ccc(OC(F)(F)F)cc1 | -11% | -25% | 3.5µM* | -75% | 50µM* | 8.9µM*
O=C(/C=C/c1ccccc1)N(Cc1ccc2[nH]ccc2c1)C1CC1 | · | · | · | -18% | · | ·
Cc1ccc2cc(CN(Cc3ccc4c(c3)OCO4)Cc3nnnn3Cc3ccco3)c(=O)[nH]c2c1 | 25µM* | 9% | -17% | -53% | ? | ?
CCN(C(=O)CN1CCN(c2ccc(O)cc2)CC1)c1c(N)n(Cc2ccccc2)c(=O)[nH]c1=O | 14µM* | -12% | ? | ? | · | 8.9µM*
CCOC(=O)c1ccc(N2C(=O)CC(N(C)CCc3ccc(OC)c(OC)c3)C2=O)cc1 (stereo not drawn) | 2% | 40% | -7% | ? | -1% | 14µM*
O=C(Cc1ccc2c(c1)OCC2)Nc1ccc2c(c1)C(=O)N1CCC[C@H]1C(=O)N2 | · | · | · | -26% | · | ·
COc1ccc(N2CCN(C(=O)c3oc4ccccc4c3NC(=O)CCc3cc(OC)no3)CC2)cc1 | 1% | -21% | 45µM* | 23% | ? | 35µM*
COC(=O)c1cc(-c2ccccc2)sc1NC(=O)CN1C(=O)c2ccccc2C1=O | 20µM* | ? | ? | ? | -2% | 10µM*
CC(C)(C)N(Cc1ccccc1)C(=O)COC(=O)C1CCN(c2ccc(C(F)(F)F)cn2)CC1 | · | 49% | 16% | ? | 6% | ?
Cc1csc(NC(=O)C2CSC3(C)CCC(=O)N23)n1 (stereo not drawn) | 14% | 42% | -5% | i | -8% | ·
Cc1ccc(-c2csc(NC(=O)C3CSC4(C)CCC(=O)N34)n2)cc1 (stereo not drawn) | · | 7% | -2% | -10% | 79µM* | 1%[0.501 µM]
NNc1nc(NCc2ccccc2)nc(N2CCOCC2)n1 | 10% | 26% | ? | 2% | 79µM* | 2%[59 µM]
CC(C)OC(=O)CC1C(=O)NCCN1C(=S)NC(=O)c1ccc(F)cc1 (stereo not drawn) | -25% | 41% | -14% | -21% | -20% | 40µM*
CC1=CC(C)(C)NC(=S)N1c1cccc(C)c1 | 1% | 13%[57 µM] | -13% | ? | 0% | 28%[12.7 µM]
COc1ccc(C(=O)N2CCCN(c3cc(-c4ccc(F)cc4)[nH]n3)CC2)cc1OC | · | · | · | 35% | · | ·
O=C(NCCn1c(-c2ccncc2)nc2ccccc21)[C@H]1CCCN1c1nc(CN2CCCCC2)cs1 | 16% | 49% | -5% | -1% | -9% | -2%
CC(=O)c1c(N2CCOCC2)[nH]c(-c2ccccc2)nc1=S | 6% | 25% | ? | ? | 1% | -6%
CC(C)OCCCNCC(O)c1ccccc1 (stereo not drawn) | -13% | ? | 20µM* | -16% | 79µM* | ?
SMILES | Sfp PPTase inh | HP1b chromo inh | JMJD2A Tudor inh | ALOX12 inh | BAZ2B block | G9a block
CC(C)(C)c1nnc(NS(=O)(=O)c2ccc([N+](=O)[O-])cc2)s1 | -71% | -13% | -29% | ? | -3% | 10µM*
O=C(Oc1ccc(=O)n(-c2ccccc2)n1)c1ccc(Cl)cc1 | 89µM* | 51% | -27%[11.4 µM] | -2% | 8% | ·
O=C(NCc1ccc(CN2CCCC2)cc1)c1cc(C2CC2)nc2ccccc12 | · | · | · | -8% | · | ·
Cc1ccc(C(=O)N2CCC(N3C(=O)C(O)C34CCCCC4)CC2)s1 (stereo not drawn) | · | · | · | -6% | · | ·
CCCCC[C@]12Cc3cc(OC)c(OC)cc3C(O1)c1c(cc(C)n(-c3ccccc3)c1=O)O2 | -11% | · | · | · | 11µM* | 8%[2.33 µM]
Cc1cccc2c1nc1n2[C@@H](CNC2CCN(C)CC2)COC1 | · | · | · | 74%[176 µM] | · | ·
COc1ccc(-n2nnc3c(SCC(=O)Nc4ccc5c(c4)OCCO5)ncnc32)cc1 | 13µM* | · | · | · | -3% | 4%
COc1cc(=O)n2c(-c3ccccc3)csc2n1 | 3% | 62% | -4%[11.4 µM] | -14%[57.4 µM] | -7% | -15%[59 µM]
CSCC(=O)N1C[C@@H](NC(=O)Nc2cccc(SC)c2)C[C@H]1C(=O)N[C@@H](CCS(C)(=O)=O)C(N)=O | · | · | · | 22% | · | ·
Cc1ccc(C)c(/C=N/Nc2nc3ccccc3c(=O)n2O)c1 | 25µM* | -13% | -11% | -5% | 1% | 28µM*
O=C(O)c1cccnc1SCc1cccc(Cl)c1 | 16% | 13% | -7% | 0% | -3% | 5%
CCOc1ccc(N(C)C(CNS(=O)(=O)c2ccccc2)c2ccccc2)cc1 (stereo not drawn) | · | ? | 28µM* | -26% | 11µM* | 11µM*
COc1cccc(CNC(=O)c2ccc(CS(=O)c3ccccc3Cl)o2)c1 (stereo not drawn) | · | · | · | 13% | · | ·
O=C(NC1CCCCCC1)c1c2c(nc3ccccc13)CCN(Cc1ccccc1)C2 | 4% | 28% | -10% | -23% | -5% | 1.4µM*
Cc1nnc(-c2ccccc2)c(=O)n1/N=C/c1c(O)ccc2ccccc12 | 13% | 3% | 56µM* | 433% | 25µM* | ?
CCN(C(=S)Nc1cc(S(=O)(=O)N2CCOCC2)ccc1Cl)c1cccc2ccccc12 | 4µM* | -24% | -25% | 3% | ? | 1.8µM*
NC1CCc2nn(CC(=O)NCCOc3ccccc3)c(=O)n2CC1 (stereo not drawn) | · | · | · | 8% | · | ·
Cn1c(=O)oc2ccc(C(=O)N3CCn4nc(C(O)CO)cc4C3)cc21 (stereo not drawn) | · | · | · | 24% | · | ·
COC(=O)c1ccc2nc(NC(=O)CSCC(=O)OCC(=O)c3ccccc3)sc2c1 | -14% | 30% | ? | -18% | -8% | 7.9µM*
CCOc1cc(/C=N/N=C2/NC(=O)C(CC(=O)O)S2)ccc1OCc1ccccc1Cl (stereo not drawn) | -3% | 14% | ? | 0% | 50µM* | ?
O=C(CSc1c2c(nc3ccc(Cl)cc13)CCCC2)N1CCN(c2ccc(Cl)cc2)CC1 | · | 21% | -19% | 0% | · | -46%[59 µM]
Cc1cc(=O)oc2cc(OCC(=O)NCCCn3ccnc3)c(Cl)cc12 | · | · | · | 4% | · | ·
CCCc1sc(C(=O)OCCOc2ccc(S(N)(=O)=O)cc2)cc1CC | · | · | · | -19% | · | ·
CCOC(=O)C1=C(C)OC(N)=C(C#N)C1c1ccsc1 (stereo not drawn) | -2% | 41% | -7% | -2% | -38% | 10µM*
O=C(O)CCSc1ccccc1F | · | · | · | 6% | · | ·
